SKKanGAS inh: SKKanGAS growth inhibition. S. pyogenes SKKanGAS, kanamycin growth, BacTiter-Glo, 6 h. inhibition, % at 7.5 µM. 300,000 tested, 1.3% active. AID 1662;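 active means mean replicate score, as percent of positive control median, at least 50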;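 further: strain carries kanamycin resistance gene driven by streptokinase promoter and grows in 40 µg/ml kanamycin; loss of luminescence reflects streptokinase promoter inhibition or plain growth inhibition; 0% = median of DMSO wells and 100% = positive control at its reference dose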
PfHsp90 set2: growth inhibition of yeast expressing Plasmodium Hsp90; S. cerevisiae expressing PfHsp90, BacTiter-Glo ATP, 48 h; yeast lacking PDR1 and PDR3 efflux regulators; inhibition, % at 9.4 µM; 310,000 tested, 0.32% active; AID 504621;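 active means every replicate shows inhibition above about 80%, whatever the replicate mean, limit read from the data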;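 further: 0% = DMSO neutral controls and 100% = 20 µM radicicol positive controls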
TIM10 inh: inhibits growth of TIM10 yeast strain. AID 463195. S. cerevisiae TIM10 strain growth, BacTiter-Glo luminescence, 24 h. inhibition, % at 10 µM. 330,000 tested, 1.4% active;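 active means inhibition of 40% or more at the single tested concentration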;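 further: wild-type TIM10 isogenic control strain grown at permissive 25 °C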
V-ATPase pHluor: alters yeast V-ATPase proton transport; S. cerevisiae, pHLuorin cytosolic pH fluorescence; response, % at 10 µM; 350,000 tested, 0.37% active; AID 504577; in the data active means response mostly above about 7.3%, no sharp cut-off; inactive means mostly below about 5.4%; further: actives read high
tim10-1 inh: inhibits growth of tim10-1 mutant yeast; 330,000 tested, 2.2% active; AID 463190; inhibition, % at 20 µM; S. cerevisiae tim10-1 ts strain growth, BacTiter-Glo, 24 h;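 active means inhibition of at least 40%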;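 further: mutant grown at 25 °C; 0% = DMSO wells with yeast and 100% = wells holding no yeast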
tim23-1 inh: growth inhibitors of tim23-1 mutant yeast. S. cerevisiae tim23-1 growth, BacTiter-Glo luminescence, 24 h. inhibition, % at 20 µM. 330,000 tested, 1.3% active. AID 463212;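 active means growth inhibition of the mutant yeast at or above 50%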;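 further: temperature-sensitive mutant grown at 25 °C; plate controls were DMSO-treated mutant yeast for no effect and medium wells lacking yeast for full effect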
tim10 confirm: TIM10 yeast growth inhibition, confirmed | shares compounds with TIM10 inh | S. cerevisiae tim10 strain growth, BacTiter-Glo luminescence, 24 h | inhibition, % at 10 µM | 4,600 tested, 63% active | AID 463215;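 active means inhibition of yeast growth at or above a set limit in either of two replicates at 10 µM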;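 further: this counterscreen used the strain with wild-type TIM10; 0% = yeast with DMSO and 100% = medium wells lacking yeast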
Starred values were filed as active, the others as inactive; ? = inconclusive; / = not tested or not shown. This is a sample that favours compounds with a hit; in the whole collection about 4.6% have one here.

SMILES | SKKanGAS inh | PfHsp90 set2 | TIM10 inh | V-ATPase pHluor | tim10-1 inh | tim23-1 inh | tim10 confirm
O=C(NC12CC3CC(CC(C3)C1)C2)N1CCN(S(=O)(=O)c2ccc(Cl)cc2)CC1 | 6.1 | / | 43.0* | -0.3 | 8.4 | 10.8 | 3.8
O=[N+]([O-])c1ccc(Cl)c(S(=O)(=O)/N=C(/c2ccccc2)N2CCOCC2)c1 | 1.2 | -5.2 | 12.2 | -1.2 | 15.5 | -1.2 | /
COc1ccccc1N1CCN(C(=O)C2CC2)CC1 | 5.6 | / | -13.1 | 10.0 | -12.1 | 26.2 | /
CCCC(=O)Nc1nc(C)c(-c2csc(Nc3ccc(Cl)cc3)n2)s1 | 25.3 | -5.5 | 26.9 | -15.8 | 39.0 | 48.3 | /
COc1ccc(N2C(=O)/C(=C\c3ccco3)N=C2SCC(=O)N(C(C)C)C(C)C)cc1Cl | 2.1 | 0.9 | 40.8* | -3.2 | 30.7 | 29.8 | 9.1
O=C(Cc1ccc(Cl)cc1)Nc1ccc(NC(=O)c2cccs2)cc1 | 1.0 | 7.8 | -9.2 | -1.0 | 12.5 | 7.0 | /
CCC(C)(C(=O)NC1CCCC1)N(Cc1cccs1)C(=O)Cc1cccs1 (stereo not drawn) | 13.7 | 5.9 | 45.1* | -0.7 | 22.9 | 20.6 | 15.5
COc1ccc(C/C(N)=N/OC(=O)c2ccc(Cl)cc2)cc1 | 0.2 | 6.7 | 49.1* | 2.0 | 39.6 | 43.3 | 58.5*
Cc1ccc(O)c(C=Nc2cc(C)ccc2O)c1 | -3.2 | -7.5 | -7.6 | 3.3 | 4.5 | 16.1 | /
COc1ccc(CN(C)C(=O)C2CCN(S(=O)(=O)c3cccs3)CC2)cc1F | / | 0.1 | 6.8 | -0.1 | 17.5 | 22.1 | /
O=S(=O)(Nc1cccc2ncccc12)c1cccs1 | 87.2* | -101.0 | 43.4* | 3.0 | 30.8 | 39.7 | 47.9*
O=C(CCl)c1ccc2c(c1)CCN2C(=O)C1CC1 | -15.8 | / | 60.5* | / | 8.6 | -7.1 | 73.7*
O=C(c1ccc(Cl)cc1)c1cc(-c2ccccn2)c(N2CCOCC2)s1 | -4.7 | -9.9 | 40.0* | 5.5 | 36.7 | 39.4 | 16.4
Cc1ccc(N2CC(O)=C(c3nc4ccccc4c(=O)[nH]3)C2=N)cc1C | 17.4 | 17.6 | 46.7* | 4.5 | 12.9 | 45.6 | 21.3
N#Cc1nc(-c2ccco2)oc1NCCc1ccccc1 | 20.2 | 15.1 | 64.8* | 6.4 | 16.7 | -16.3 | 57.2*
COc1ccc(OC)c(/C=C/c2c([N+](=O)[O-])c(=O)n(C)c(=O)n2C)c1 | 8.7 | 26.9 | 7.5 | -0.2 | 25.0 | 36.0 | /
CCC1C(c2ccccc2)N(C)C(c2ccccc2)CC1(O)c1ccccc1 (stereo not drawn) | 12.1 | -28.1 | 44.0* | 1.6 | 38.9 | 31.7 | 34.2*
CC1CCN(C(=O)COC(=O)CSc2ccc(C(N)=O)cc2[N+](=O)[O-])CC1 | 0.7 | 2.0 | 5.2 | 1.2 | -1.6 | -3.5 | /
CC(C)(C)c1cc(NC(=O)Nc2ccc(Br)cc2Cl)no1 | -2.1 | 15.8 | 42.2* | 1.2 | 29.2 | 30.4 | 41.1*
Cc1ccc(C)c(N2CCN(C(=O)C3CCN(S(=O)(=O)c4cccc5nsnc45)CC3)CC2)c1 | 7.1 | -9.7 | 40.4* | 0.8 | 35.9 | -0.8 | 32.0*
CCCOc1cccc(C(=O)NC(=S)Nc2cccc(C(F)(F)F)c2)c1 | -6.4 | -8.1 | 41.1* | 1.3 | 17.4 | 22.7 | 16.9
CC(C)(C)c1nnc(NS(=O)(=O)c2cc(Cl)ccc2Cl)s1 | 24.7 | -8.9 | -0.4 | -0.1 | -12.2 | -1.7 | /
CCOC(=O)c1ccc(-c2ccc(C=O)o2)cc1 | 3.8 | 1.0 | -6.0 | -1.0 | -11.2 | 21.0 | /
COc1ccc(-c2csc(NC(=O)CSCc3c(C)noc3C)n2)c(OC)c1 | 29.1 | 1.9 | 83.1* | -0.8 | 10.5 | 18.2 | -9.2
O=C1c2ccccc2C(=O)N1SC1CCCCC1 | -0.8 | 105.8* | 65.2* | 1.3 | 32.9 | 10.0 | 83.3*
SMILES | SKKanGAS inh | PfHsp90 set2 | TIM10 inh | V-ATPase pHluor | tim10-1 inh | tim23-1 inh | tim10 confirm
COc1ccc(NC(=O)/C(C#N)=C/c2ccc(Sc3nncn3C)c([N+](=O)[O-])c2)cc1 | -6.4 | -5.4 | 54.0* | -3.9 | 29.8 | 47.0 | 28.6
Cn1nccc1C(=O)N1CCCC(N2CCN(Cc3ccc4c(c3)OCO4)CC2)C1 (stereo not drawn) | -8.5 | -16.4 | -1.5 | 3.5 | -5.6 | -9.4 | /
CC(C)N(Cc1ccccc1)C(=S)NC(=O)C1(C)CC1(Cl)Cl (stereo not drawn) | 0.7 | -8.2 | 40.7* | -0.9 | 32.6 | 19.1 | 33.1*
C/C=C(/C)C(=O)OC1c2c(ccc3ccc(=O)oc23)OC(C)(C)C1OC(C)=O (stereo not drawn) | 2.7 | 27.5 | 42.1* | -3.5 | 38.7 | 34.1 | 2.4
Cc1cc(C)n(-c2ccc(C(=O)Nc3nc4ccccc4s3)cc2)n1 | 10.7 | -1.5 | 0.0 | 0.7 | -9.7 | -3.6 | /
Cc1cc(N/N=C/c2ccccc2O)c2ccccc2n1 | -0.6 | -18.8 | 58.9* | 0.4 | 28.9 | 31.9 | 26.6*
COc1cccc(/C=C2\N=C(c3c(-c4ccccc4)noc3C)OC2=O)c1 | 12.5 | 6.8 | 47.0* | 0.2 | 39.9 | 48.9 | 25.5
Cc1[nH]c2ccccc2c1C(=O)/C=C\c1ccccc1Cl | -10.4 | 8.7 | 42.7* | 0.7 | 30.1 | 47.4 | 11.8
O=C1c2ccccc2S(=O)(=O)c2cc(N3CCc4ccccc4C3)ccc21 | 10.3 | / | 44.2* | / | 35.3 | 36.6 | 28.0
Cc1ccc2nc(-c3ccc4c(c3)NC(=O)CO4)cn2c1 | -2.7 | -10.6 | 45.5* | -2.8 | 20.0 | 35.3 | 44.7*
O=C(CSc1nnc(-c2cccs2)n1CC1CCCO1)c1cc2ccccc2o1 (stereo not drawn) | 6.0 | ? | 41.1* | 0.4 | 30.6 | 19.2 | -26.2
CC1CCN(C2=NC(=O)/C(=C/c3cccc(O)c3)S2)CC1 | -2.9 | -19.7 | 23.3 | 0.3 | 21.5 | 19.7 | /
CC(C)(C)n1nnnc1C(c1cccs1)N1CCCC2(CCCCC2)C1 (stereo not drawn) | 17.9 | -3.9 | 22.0 | 1.7 | 38.0 | 31.7 | /
O=c1[nH]c(CN2CCN(c3ccc(O)cc3)CC2)nc2scc(-c3ccc(Cl)cc3)c12 | 31.0 | -2.3 | 19.3 | 1.8 | 10.7 | 31.1 | /
Cc1nn(-c2ccccc2)c(C)c1-c1nnc(C(F)(F)F)o1 | 2.6 | 14.2 | 1.7 | 0.9 | -8.4 | 8.0 | /
CC(C)Oc1ccc(C(=O)Nc2ccc(N(C)C)cc2)cc1 | 2.6 | 9.0 | 50.1* | 2.8 | 14.5 | 24.2 | -22.0
N#C/C(=C\c1ccc(C#N)cc1)C(=O)N1CCCC1 | -3.1 | / | 50.4* | 9.3 | 38.3 | 47.5 | 33.6*
COc1ccc(C(=O)c2coc(-c3ccccc3C(=O)O)c2C(=O)O)cc1 | -1.8 | -15.0 | -6.9 | 0.9 | 5.0 | -6.2 | /
c1ccc2[nH]c(NC3=NCCC3)nc2c1 | 29.3 | 9.4 | 40.7* | 5.5 | 17.4 | 1.0 | -25.8
O=C(c1ccc([N+](=O)[O-])s1)N1CCc2ccccc2C1 | -20.1 | 0.1 | 45.2* | -1.2 | 33.9 | 40.4 | 22.4
O=C1NC(=S)N(c2cccc(Cl)c2)C12CCCCC2 | 4.4 | -15.4 | 44.3* | 4.5 | 36.6 | 26.9 | 8.0
CN(C(=O)c1ccc(NC(=O)Cc2cccc(NC(=O)C3CCN(C(=O)C4CCCC4)CC3)c2)cc1)C1CC1 | / | -5.7 | / | 6.0 | / | / | /
CCN(CCCNC(=O)Cn1ncc2c([nH]c3ccc(C)cc32)c1=O)Cc1ccccc1 | -3.0 | -0.9 | 0.5 | -1.2 | 16.3 | 3.9 | /
